RGS4 inhibitor = Inhibitors of Regulator of G Protein Signaling (RGS) 4: qHTS | Transcreener GDP fluorescence polarization, RGS4-accelerated GTP hydrolysis | AID 504845, 2011 | Potency, µM (series often up to 114 µM), most hits filed as inhibitors | Regulator of G-protein signaling 4 (Homo sapiens), P49798 | 390,000 tested, 0.039% active; also: nearly all actives have a fitted effect of over 75% in size
Target sequence (P49798 whole entry, looked up): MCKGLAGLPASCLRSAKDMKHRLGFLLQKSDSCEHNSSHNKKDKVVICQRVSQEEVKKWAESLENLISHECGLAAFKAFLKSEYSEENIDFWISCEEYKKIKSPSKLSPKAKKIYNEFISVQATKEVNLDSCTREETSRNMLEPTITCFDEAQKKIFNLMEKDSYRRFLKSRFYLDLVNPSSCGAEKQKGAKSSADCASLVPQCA
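MLSMR compounds (23 nl, pin-transferred) preincubated 10 min at room temperature with a 500nM (2x) first reagent, then RGS4 at 900nM (2x) plus Transcreener GDP mix added; fluorescence polarization (620/688 nm) read before and after 90 min at 30 °C.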
S-ASM inh = Inhibitors of Secretory Acid Sphingomyelinase (S-ASM): qHTS. 340,000 tested, 0.006% active. placental ASM, HMU-PC fluorogenic substrate, 60 min. Sphingomyelin phosphodiesterase (Homo sapiens), P17405. Potency, µM (doses to about 57.5 µM), usual class: inhibitors. AID 504937, 2011
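Steps: dispense placental human ASM, pin compound, wait 10 min at room temperature, add HMU-PC0 substrate at 9 uM final, incubate 60 min at 37 °C, add stop solution raising pH to 10, read fluorescence.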
Mito fusion act = qHTS Assay for Small Molecule Inhibitors of Mitochondrial Division or Activators of Mitochondrial Fusion | S. cerevisiae fusion-defective mutant growth rescue, CellTiterGlo 48 h | 320,000 tested, 0.23% active | Potency, µM (highest dose often 46.1 µM), most hits filed as activators | AID 485298, 2010; also: nearly all actives have a fitted effect of over 45% in size
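Yeast fusion mutant, YPEG (non-fermentable carbon), compound, 48 h at 37C non-permissive; CellTiterGlo added, 10 min RT, luminescence read. Rescued growth = division inhibition.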
ClpP mod = qHTS Assay for Activators of ClpP; ATP-dependent Clp protease proteolytic subunit (Bacillus subtilis (strain 168)), P80244; purified B. subtilis ClpP, FRET peptide cleavage, 20 min; Potency, µM (series often up to 57.5 µM); 340,000 tested, 1.9% active; active = well fitted falling curve with a large enough effect; inconclusive = small, poorly fitted or top-dose-only effect; inactive = no such curve, though single readings can be large or run the other way; also: the source files actives as falling curves though it sought activators and does not explain the sign; nearly all actives have a fitted effect of over 65% in size
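ClpP 10 microg/mL final, pH 8 Tris/KCl buffer with BSA, glycerol, Tween-20; compound pinned in; FRET-FV substrate; RT 20 min; Ex320/Em430; ΔFRET vs ADEP 5.8 microM, DMSO, no enzyme.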
mIDH1 inhibitor = qHTS for Inhibitors of mutant isocitrate dehydrogenase 1 (IDH1): qHTS; Potency, µM (titrated, usually from 76.6 µM), hits mostly inhibitors; Isocitrate dehydrogenase [NADP] cytoplasmic (Homo sapiens), O75874; 390,000 tested, 0.093% active; IDH1-R132H enzyme, NADPH consumption, diaphorase/resazurin fluorescence; also: nearly all actives have a fitted effect of over 65% in size
Target sequence (O75874 whole entry R132H, stated change not applied): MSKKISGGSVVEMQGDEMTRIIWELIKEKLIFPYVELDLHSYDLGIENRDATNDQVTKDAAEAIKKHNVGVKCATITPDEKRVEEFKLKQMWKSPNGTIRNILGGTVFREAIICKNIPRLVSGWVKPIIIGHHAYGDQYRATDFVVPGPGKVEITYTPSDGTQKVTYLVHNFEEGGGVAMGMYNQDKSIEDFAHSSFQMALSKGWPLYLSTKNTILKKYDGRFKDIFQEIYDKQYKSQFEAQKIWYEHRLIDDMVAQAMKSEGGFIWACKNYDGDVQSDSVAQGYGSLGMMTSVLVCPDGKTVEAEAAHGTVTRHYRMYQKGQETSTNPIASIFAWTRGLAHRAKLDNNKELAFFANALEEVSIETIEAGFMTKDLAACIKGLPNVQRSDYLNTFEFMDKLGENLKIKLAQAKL
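IDH1-R132H (0.5 ug/mL) preincubated 30 min with compound, then NADPH (0.016 mM) and alpha-KG (2 mM) added; 80 min at RT, pH 7.5. Remaining NADPH coupled via diaphorase/resazurin to fluorescence (540/590 nm); concentration-response curves normalized to no-enzyme control.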
LDHA block = qHTS assay for inhibitors of human lactate dehydrogenase | L-lactate dehydrogenase A chain (Homo sapiens), P00338 | activity change, % (values are at about 110 or 230 µM) | 480,000 tested, 0.15% active | purified LDHA, NADH/diaphorase-resazurin fluorescence; stronger effect = lower value; in the data active = activity change below about -30%; inconclusive = mostly about -25% to -30%
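Enzyme activity of human lactate dehydrogenase 5 (2 nM; 0.06 mM NADH, 0.2 mM pyruvate, 5 min, RT) is measured via a resazurin/diaphorase fluorescence readout of residual NADH.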
IDH1 autofl = qHTS for Inhibitors of mutant isocitrate dehydrogenase 1 (IDH1): Cherrypicks Autofluorescence Interference. shares compounds with mIDH1 inhibitor. Resorufin detection reagent fluorescence interference, cell-free. inhibition of signal, % at 51.2 µM. 750 tested, under 10 active. AID 623980, 2012
IDH1 WT = qHTS for Inhibitors of mutant isocitrate dehydrogenase 1 (IDH1): Cherrypicks in WT IDH1. shares compounds with mIDH1 inhibitor. WT IDH1 enzyme, NADPH diaphorase/resazurin fluorescence. Potency, µM (top dose mostly 115 µM), hits mostly inhibitors. 750 tested, 9% active. AID 623995, 2012; also: nearly all actives have a fitted effect of over 55% in size
Target sequence (O75874 whole entry, looked up): as the sequence (O75874 whole entry R132H, stated change not applied) above, with H132R counted along it
IDH1 R132H conf = qHTS for Inhibitors of mutant isocitrate dehydrogenase 1 (IDH1): Confirmation of Cherrypicks. shares compounds with mIDH1 inhibitor. IDH1 R132H enzyme, NADPH diaphorase/resazurin fluorescence. Potency, µM (titrated, usually from 76.6 µM), usual class: inhibitors. 750 tested, 83% active. AID 624002, 2012; also: nearly all actives have a fitted effect of over 50% in size
Hits are given with their value; - = inactive; ? = inconclusive; . = no result shown. This is one part of a sample in which hits are shown more often than they occur. Unless noted, calls follow the shape of the dose curve; as a rule, active = well fitted curve in the direction sought with a large enough effect; inconclusive = small, poorly fitted or top-dose-only effect, or another doubt; inactive = no such curve, though single readings can be large; an effect the other way counts as inactive or inconclusive.

SMILES | RGS4 inhibitor | S-ASM inh | Mito fusion act | ClpP mod | mIDH1 inhibitor | LDHA block | IDH1 autofl | IDH1 WT | IDH1 R132H conf
N#CC1=C(N)C(C#N)(C#N)C(c2ccncc2)C2CN(C(=O)OCc3ccccc3)CC=C12 (stereo not drawn) | - | - | - | - | 46.5µM | - | - | - | 44.7µM
Cc1ccc(S(=O)(=O)c2nnn3c2nc(NC(C)c2ccccc2)c2sccc23)cc1 (stereo not drawn) | - | . | . | - | ? | - | - | - | 14.1µM
CCn1c(=O)c2c(nc(-n3nc(C)cc3C)n2Cc2c(Cl)cccc2Cl)n(C)c1=O | . | . | . | . | . | - | . | . | .
Cc1cccc(C)c1NC(=O)COC(=O)Cn1cnc2c1c(=O)n(C)c(=O)n2C | . | . | . | . | . | - | . | . | .
CNC(=O)c1c(NC(=O)CS(=O)(=O)c2ccccc2)sc(C)c1C | - | . | - | - | - | - | . | . | .
CCCN1C(=O)C(NC(C)=O)c2ccccc21 (stereo not drawn) | - | - | - | - | - | - | . | . | .
CCOc1ccc(C2c3c(-c4cc(C)ccc4O)n[nH]c3C(=O)N2Cc2cccnc2)cc1OCC (stereo not drawn) | - | . | . | - | ? | - | - | - | 35µM
Cc1ccccc1-n1nc(CO)c(C(=O)NCc2cccs2)n1 | - | . | . | - | - | - | . | . | .
COc1ccccc1NC(=O)CSC1=NC(=O)C(Cc2ccccc2)C(=O)N1 (stereo not drawn) | - | - | - | . | - | - | . | . | .
Cc1c(C)n(CC(O)CN2CCOCC2)c2ccccc12 (stereo not drawn) | - | - | - | - | - | - | . | . | .
NC(CO)c1ccc(OCc2ccccc2)cc1 (stereo not drawn) | . | . | . | . | . | - | . | . | .
Cc1ccc2[nH]c(=O)c3cc(C(=O)N(C)c4ccc(C)c(C)c4)sc3c2c1 | - | - | - | - | 52µM | - | - | - | 16µM
COc1ccc(NS(=O)(=O)c2ccc3c(c2)OCCCO3)cn1 | . | . | . | . | . | - | . | . | .
COc1ccc(CCNC(=O)c2ccc(CN3CCC(Cc4ccccc4)CC3)cc2)cc1OC | - | - | - | - | - | - | . | . | .
Cc1ccc(SCCNC(=S)Nc2ccc(Cl)cc2C)cc1 | . | . | . | . | . | - | . | . | .
O=S(=O)(c1ccc(NC(=S)NN=Cc2ccccc2O)cc1)N1CCCCC1 | - | - | . | - | 46.5µM | - | - | - | 22.4µM
CCc1ccc(-c2nc3cc(NC(=O)c4cccc(OC)c4)ccc3o2)cc1 | . | . | . | . | . | - | . | . | .
COc1ccc(-c2cc3ccc(OCC=C(C)C)cc3oc2=O)c(OC)c1 | . | . | . | . | . | - | . | . | .
COc1ccc(Nc2c3c(nc4ccc(NC(=O)/C=C/c5cc(OC)c(OC)c(OC)c5)cc24)CCCC3)cc1OC | - | . | . | - | ? | - | - | - | ?
CC(/C=C1\SC(=S)N(c2ccc(C(=O)O)cc2)C1=O)=C\c1ccccc1 | ? | - | - | - | 23.3µM | - | - | 44.7µM | 50.1µM
CCOC(=O)c1ccc(N2C(=O)c3n[nH]c(C)c3C2c2cccc(Br)c2)cc1 (stereo not drawn) | - | . | . | - | ? | - | - | - | 25µM
CCCN(C(=O)c1cc2c(s1)-c1ccccc1OC2)c1ccccc1F | - | . | . | - | - | - | . | . | .
CNC(=O)/C(C#N)=C/c1c(N(Cc2ccccc2)Cc2ccccc2)nc2ccccn2c1=O | - | - | - | - | 52.1µM | - | - | - | 25.1µM
c1ccc(N(c2ccccc2)c2nc(N3CCCC3)nc(-n3ccnc3)n2)cc1 | - | ? | - | - | 9.27µM | - | - | - | 6.31µM
CC1(C)CC(=O)C(C#N)=C(NCCCO)C1 | - | - | - | - | - | - | . | . | .
SMILES | RGS4 inhibitor | S-ASM inh | Mito fusion act | ClpP mod | mIDH1 inhibitor | LDHA block | IDH1 autofl | IDH1 WT | IDH1 R132H conf
NC(=S)N=Nc1c(O)n(Cc2ccc(F)cc2)c2ccccc12 | - | - | - | - | - | - | . | . | .
CCC(=O)N(CCC(Cc1ccccc1)c1ccc2c(c1)OCO2)Cc1ccccc1F (stereo not drawn) | - | - | - | - | ? | - | - | - | 14.1µM
Cc1cc(NC(=O)C(C)Sc2nc(Nc3ccccc3)c3ccccc3n2)no1 (stereo not drawn) | . | . | . | . | . | - | . | . | .
CCOC(=O)c1ccc(N2C(=O)c3n[nH]c(C)c3C2c2ccc(CC)cc2)cc1 (stereo not drawn) | - | . | . | - | ? | - | - | - | ?
O=C(NNC(=S)NC(=O)C(c1ccccc1)c1ccccc1)c1ccc(NC(=O)c2ccccc2)cc1 | . | . | . | . | . | - | . | . | .
CN1C=CC2=C(C#N)C(N)C(C#N)(C#N)[C@H](c3ccccc3)[C@H]2C1 (stereo partly drawn) | - | - | - | ? | ? | - | - | - | ?
COc1ccccc1Nc1nc(-c2ccc(O)c(C(N)=O)c2)cs1 | . | . | . | . | . | - | . | . | .
Cc1cccc(N2CCN(S(=O)(=O)c3ccc4c(c3)C(C(C)C)C(=O)N4)CC2)c1C (stereo not drawn) | - | . | . | - | 39.8µM | - | - | - | 22.4µM
COCCNC(=O)c1cc2c(=O)n3cccc(C)c3nc2n1C | - | - | - | - | - | - | . | . | .
CCc1ccc(C2c3c(-c4cc(C)ccc4O)n[nH]c3C(=O)N2Cc2cccnc2)cc1 (stereo not drawn) | - | . | . | - | 28µM | - | - | - | 16µM
Cc1ccc(S(=O)(=O)c2nnn3c2nc(NCc2ccc(F)cc2)c2sccc23)cc1 | - | . | . | - | - | - | . | . | .
Brc1ccc(-c2csc(NNC3=NCCCCC3)n2)cc1 | ? | - | - | - | 26µM | - | - | - | ?
